Assay results from PubChem BioAssay (Tox21).
Records with an inconclusive call do not appear. Active and inactive are the calls of the source. Unless noted, calls follow the shape of the full dose curve.

Tests used:
[1] = target: Gonadotropin-releasing hormone receptor (Homo sapiens) (UniProt P30968); assay: Human gonadotropin-releasing hormone receptor (GnRHR) small molecule agonists, calcium flux assay in GnRHR-HEK293 cells (AID 1920063); also: nearly all actives have a fitted effect of over 35% in size; also: potency is read from the fitted curve at half-maximal effect
Sequence of Gonadotropin-releasing hormone receptor (Homo sapiens) (P30968 whole entry, looked up): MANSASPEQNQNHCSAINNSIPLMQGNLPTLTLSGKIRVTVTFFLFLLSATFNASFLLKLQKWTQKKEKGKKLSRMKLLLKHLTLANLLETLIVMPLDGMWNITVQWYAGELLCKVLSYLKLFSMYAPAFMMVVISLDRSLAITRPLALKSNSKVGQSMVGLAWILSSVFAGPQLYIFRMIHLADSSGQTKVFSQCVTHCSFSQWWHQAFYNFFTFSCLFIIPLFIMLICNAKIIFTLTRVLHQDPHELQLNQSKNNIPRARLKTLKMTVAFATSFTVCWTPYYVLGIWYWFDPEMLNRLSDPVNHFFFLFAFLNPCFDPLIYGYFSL
Outline: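 Intracellular calcium rise is the read-out: engineered human GnRHR HEK293 cells, dye-loaded, are exposed to DMSO-dissolved compounds and fluorescence at Ex/Em 480/540 is tracked for 3 min.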

[2] = target: KiSS-1 receptor (Homo sapiens) (UniProt Q969F8); assay: Human kisspeptin (KISS1R) small molecule agonists, calcium flux assay in KISS1R-HEK293 cells (AID 1920064; active = well fitted activation curve with a large enough effect in the repeat runs; also: potency is read from the fitted curve at half-maximal effect)
Sequence of KiSS-1 receptor (Homo sapiens) (Q969F8 whole entry, looked up): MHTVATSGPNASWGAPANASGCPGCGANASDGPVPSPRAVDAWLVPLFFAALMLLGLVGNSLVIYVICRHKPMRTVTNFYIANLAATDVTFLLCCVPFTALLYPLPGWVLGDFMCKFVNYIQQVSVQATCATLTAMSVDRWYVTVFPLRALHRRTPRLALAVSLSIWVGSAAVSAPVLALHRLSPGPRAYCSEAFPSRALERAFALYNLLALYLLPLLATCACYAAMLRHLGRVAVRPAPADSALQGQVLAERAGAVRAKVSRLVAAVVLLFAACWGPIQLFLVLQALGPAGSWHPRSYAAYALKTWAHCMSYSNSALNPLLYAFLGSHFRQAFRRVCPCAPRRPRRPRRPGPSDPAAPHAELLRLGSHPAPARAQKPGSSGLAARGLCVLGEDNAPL
Outline: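 Concentration-response testing used 15 concentrations in triplicate on human KISS1R-expressing HEK293 cells. Calcium-dependent fluorescence (Ex/Em 480/540) was followed kinetically for 3 min after compound transfer.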

[3] = G protein-coupled receptor (GPCR) small molecule agonists, calcium flux assay: HEK293 wild type cell line counter screen (AID 1920065); also: potency is read from the fitted curve at half-maximal effect
Outline: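 Fluorescence intensity signals activation. After overnight (18 h) culture and a 1 h calcium dye load at 37 C, compounds are added by pin tool and the plate read at 480/540 nm for 3 min in 1 s steps.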

[4] = p53 small molecule agonists, cell-based qHTS assay with rat liver microsomes (AID 1963578); also: potency is read from the fitted curve at half-maximal effect
Outline: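 p53RE-bla cells, 4,000/well, pre-incubated 5 h, then given compounds plus rat liver microsomes (0.5 mg/mL final) and NADPH (0.5 mg/mL final). Incubation 16 h at 37 C; beta-lactamase reporter read by LiveBLAzer fluorescence after 2 h at room temperature.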

[5] = p53 small molecule agonists, cell-based qHTS assay with human liver microsomes: qHTS cell viability counter screen (AID 1963579); also: nearly all actives have a fitted effect of over 45% in size
Outline: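 p53RE-bla cells, 4,000/well, dosed 5 hours after plating, with human liver microsomes (0.5 mg/mL final) plus NADPH (0.5 mg/mL final), 16 hours at 37 C. Viability read as CellTiter-Glo luminescence after 30 min at room temperature.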

[6] = p53 small molecule agonists, cell-based qHTS assay with rat liver microsomes: qHTS cell viability counter screen (AID 1963580); also: nearly all actives have a fitted effect of over 45% in size; also: potency is read from the fitted curve at half-maximal effect
Outline: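 After the beta-lactamase ratio was read, CellTiter-Glo was added to the same wells and luminescence measured at 30 min; cells had been treated 16 h at 37 C with compounds, rat liver microsomes and NADPH (0.5 mg/mL final each).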

[7] = p53 small molecule agonists, cell-based qHTS assay (AID 1963582; active = well fitted activation curve with a large enough effect in the signal ratio in the repeat runs, not every such curve was filed as active; the % refers to the signal ratio)
Outline: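 After plating, p53RE-bla cells sat 5 h in the incubator; compounds or DMSO vehicle were pinned in; a 16 h incubation at 37 C followed; FRET substrate was added and, 2 h later at RT, fluorescence was measured.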

[8] = target: 5-hydroxytryptamine receptor 2A (Homo sapiens) (UniProt P28223); assay: 5-hydroxytryptamine receptor 2A (HTR2A) small molecule antagonists, cell-based qHTS assay (AID 1963586); also: nearly all actives have a fitted effect of over 45% in size; also: potency is read from the fitted curve at half-maximal effect
Sequence of 5-hydroxytryptamine receptor 2A (Homo sapiens) (P28223 whole entry, looked up): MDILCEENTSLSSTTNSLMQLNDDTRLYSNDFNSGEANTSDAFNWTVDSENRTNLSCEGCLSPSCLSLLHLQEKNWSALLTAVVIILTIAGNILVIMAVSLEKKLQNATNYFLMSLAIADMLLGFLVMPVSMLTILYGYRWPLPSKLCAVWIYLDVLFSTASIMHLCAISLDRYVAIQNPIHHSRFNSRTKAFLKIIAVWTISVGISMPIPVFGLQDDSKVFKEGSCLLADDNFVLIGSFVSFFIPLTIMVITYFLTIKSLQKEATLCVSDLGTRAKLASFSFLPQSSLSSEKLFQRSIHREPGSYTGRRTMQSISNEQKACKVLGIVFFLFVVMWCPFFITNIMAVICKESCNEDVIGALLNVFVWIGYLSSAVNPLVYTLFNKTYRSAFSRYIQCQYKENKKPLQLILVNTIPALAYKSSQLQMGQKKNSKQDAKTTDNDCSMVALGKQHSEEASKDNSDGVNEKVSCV
Outline: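 CHO cells stably expressing human HTR2A were plated for 18 h at 37 C, then loaded with calcium dye for 1 h. Compounds were preincubated 5 min at room temperature before DOI (4 nM solution) was added. Kinetic fluorescence was read for 3 min.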

[9] = target: 5-hydroxytryptamine receptor 2A (Homo sapiens) (UniProt P28223); assay: 5-hydroxytryptamine receptor 2A (HTR2A) small molecule agonists, cell-based qHTS assay (AID 1963587); also: nearly all actives have a fitted effect of over 30% in size; also: potency is read from the fitted curve at half-maximal effect
Outline: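 CHO cells stably expressing human HTR2A, plated 18 h, loaded with calcium dye 1 h at 37 C. Agonist mode: compounds added and intracellular calcium fluorescence recorded kinetically for 2 min at 1 sec intervals.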

[10] = target: Muscarinic acetylcholine receptor M1 (Homo sapiens) (UniProt P11229); assay: Cholinergic receptor muscarinic 1 (CHRM1) small molecule antagonists, cell-based qHTS assay (AID 1963588); also: nearly all actives have a fitted effect of over 40% in size; also: potency is read from the fitted curve at half-maximal effect
Sequence of Muscarinic acetylcholine receptor M1 (Homo sapiens) (P11229 whole entry, looked up): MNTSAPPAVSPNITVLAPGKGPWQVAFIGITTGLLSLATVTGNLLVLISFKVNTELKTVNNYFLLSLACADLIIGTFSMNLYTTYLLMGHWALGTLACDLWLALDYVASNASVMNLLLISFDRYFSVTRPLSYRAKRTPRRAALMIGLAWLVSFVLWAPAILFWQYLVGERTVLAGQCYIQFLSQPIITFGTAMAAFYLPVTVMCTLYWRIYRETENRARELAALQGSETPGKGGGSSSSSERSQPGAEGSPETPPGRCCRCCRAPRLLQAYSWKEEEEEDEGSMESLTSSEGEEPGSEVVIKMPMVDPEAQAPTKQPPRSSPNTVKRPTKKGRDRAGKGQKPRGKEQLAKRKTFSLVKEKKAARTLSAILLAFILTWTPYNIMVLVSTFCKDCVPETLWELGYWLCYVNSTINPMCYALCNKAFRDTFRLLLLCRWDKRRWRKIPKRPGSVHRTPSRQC
Outline: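 Compounds were tested at 15 concentrations in three independent runs. Dye-loaded CHRM1-CHO cells were exposed 5 min at room temperature before stimulation by acetylcholine added at 50nM. Intracellular calcium was read kinetically on FDSS for 3 min.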

[11] = target: Muscarinic acetylcholine receptor M1 (Homo sapiens) (UniProt P11229); assay: Cholinergic receptor muscarinic 1 (CHRM1) small molecule agonists, cell-based qHTS assay (AID 1963589); also: nearly all actives have a fitted effect of over 35% in size; also: potency is read from the fitted curve at half-maximal effect
Outline: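 Fluorescent calcium dye reports M1 activation in stably transfected CHO cells. Compounds, 15 concentrations, added after 1 h dye loading at 37 C; kinetic reading at 1 sec intervals.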

[12] = cAMP Responsive Elements (CRE) small molecule agonists, cell-based qHTS assay (AID 1963590)
Outline: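 Compound exposure lasted 3 h at 37 C/5% CO2 in CRE-bla HEK 293T cells grown in assay medium with 10% dialyzed FBS and 25 mM HEPES. Reporter signal came from LiveBLAzer B/G FRET substrate, 2 h, room temperature.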

[13] = cAMP Responsive Elements (CRE) small molecule antagonists, cell-based qHTS assay (AID 1963591; active = well fitted inhibition curve with a large enough effect in the signal ratio in the repeat runs, not every such curve was filed as active; the % refers to the signal ratio; also: potency is read from the fitted curve at half-maximal effect)
Outline: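 Stimulation used NKH477 at a final 0.25 uM for 3 h in compound-treated CRE-bla HEK293T cells, seeded 18 h beforehand. Reporter activity was measured with LiveBLAzer B/G FRET substrate after 2 h at room temperature.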

[14] = target: Beta-2 adrenergic receptor (Homo sapiens) (UniProt P07550); assay: Adrenergic beta2 receptor (ADRB2) small molecule antagonists, cell-based qHTS assay (AID 1963592); also: nearly all actives have a fitted effect of over 50% in size; also: potency is read from the fitted curve at half-maximal effect
Sequence of Beta-2 adrenergic receptor (Homo sapiens) (P07550 whole entry, looked up): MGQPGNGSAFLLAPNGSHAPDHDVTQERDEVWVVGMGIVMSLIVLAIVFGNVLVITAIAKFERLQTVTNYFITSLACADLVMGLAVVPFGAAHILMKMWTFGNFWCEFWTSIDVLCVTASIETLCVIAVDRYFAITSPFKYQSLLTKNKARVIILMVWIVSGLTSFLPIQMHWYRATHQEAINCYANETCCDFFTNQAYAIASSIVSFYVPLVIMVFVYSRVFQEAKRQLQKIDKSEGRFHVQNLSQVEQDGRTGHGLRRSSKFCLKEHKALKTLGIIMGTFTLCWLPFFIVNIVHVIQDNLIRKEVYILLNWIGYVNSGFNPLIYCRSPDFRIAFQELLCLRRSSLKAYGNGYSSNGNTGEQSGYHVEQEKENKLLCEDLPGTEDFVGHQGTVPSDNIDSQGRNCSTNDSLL
Outline: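 Assay format: CHO-ADRB2 cells, 18-20hr seeding at 37C/5% CO2, then compound plus 1nM isoproterenol agonist mix for 0.5hr RT. Homogeneous time-resolved fluorescence cAMP detection after 1hr, expressed as 665/615 nm ratio.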

[15] = target: D(2) dopamine receptor (Homo sapiens) (UniProt P14416); assay: Dopamine D2 receptor (DRD2) small molecule agonists, cell-based qHTS assay (AID 1963594); also: nearly all actives have a fitted effect of over 35% in size; also: potency is read from the fitted curve at half-maximal effect
Sequence of D(2) dopamine receptor (Homo sapiens) (P14416 whole entry, looked up): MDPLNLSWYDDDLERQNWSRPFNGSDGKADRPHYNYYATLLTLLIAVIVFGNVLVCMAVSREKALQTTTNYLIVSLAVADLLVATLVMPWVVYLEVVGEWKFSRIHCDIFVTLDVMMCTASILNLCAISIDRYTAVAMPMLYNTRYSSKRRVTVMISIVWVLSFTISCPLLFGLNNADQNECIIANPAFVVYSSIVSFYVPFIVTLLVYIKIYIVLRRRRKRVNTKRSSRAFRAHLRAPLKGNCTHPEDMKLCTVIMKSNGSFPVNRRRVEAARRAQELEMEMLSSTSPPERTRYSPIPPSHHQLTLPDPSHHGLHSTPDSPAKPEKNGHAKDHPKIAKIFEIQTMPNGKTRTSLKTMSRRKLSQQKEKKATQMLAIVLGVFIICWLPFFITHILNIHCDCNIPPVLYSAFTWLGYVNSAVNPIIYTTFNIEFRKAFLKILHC
Outline: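 HEK293 cells stably expressing human DRD2, pre-treated with PDE inhibitor Ro20-1724 (0.1 mM final) and compound 10 min at room temperature, then stimulated with NKH477 (200nM […]) for 30 min. cAMP read by HTRF (665/620 nm).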

[16] = target: D(2) dopamine receptor (Homo sapiens) (UniProt P14416); assay: Dopamine D2 receptor (DRD2) small molecule antagonists, cell-based qHTS assay (AID 1963595; active = well fitted inhibition curve with a large enough effect in the signal ratio in the repeat runs, with a control signal flat; the % refers to the signal ratio)
Outline: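 Readout: HTRF cAMP, cAMP-d2 competing with cellular cAMP for anti-cAMP cryptate, read after 1 h. Cells: DRD2-HEK293. Conditions: 0.1 mM Ro20-1724, 12 nM quinpirole, 200 nM NKH477, 30 min RT.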

[17] = p53 small molecule agonists, cell-based qHTS assay: qHTS cell viability counter screen (AID 1963581); also: nearly all actives have a fitted effect of over 45% in size; also: potency is read from the fitted curve at half-maximal effect
Outline: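 Luminescence from CellTiter-Glo, reflecting ATP content, serves as the cytotoxicity measure; it is taken after the 2 h reporter substrate step in HCT-116 p53RE-bla cells dosed for 16 h at 37 C.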

[18] = target: Beta-2 adrenergic receptor (Homo sapiens) (UniProt P07550); assay: Adrenergic beta2 receptor (ADRB2) small molecule agonists, cell-based qHTS assay (AID 1963593);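 also: CHO cells stably overexpressing human ADRB2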
Outline: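 CHO cells stably over-expressing ADRB2 were plated overnight at 37C, then dosed with compounds plus a stimulation mix containing 100uM IBMX and 25uM Ro-20-1724 for 0.5hr at room temperature. cAMP was measured by HTRF competition, 1hr.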

[19] = p53 small molecule agonists, cell-based qHTS assay with human liver microsomes (AID 1963577)
Outline: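 p53RE-bla cells, 4,000/well, compound added after 5 h, with human liver microsomes 0.5 mg/mL and NADPH 0.5 mg/mL final; 16 h at 37 C, then LiveBLAzer 2 h RT, fluorescence.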

Measured: Potency

CN(C)CCOC(c1ccccc1)c1ccc(Br)cc1 (stereo not drawn)
active: [8] 6.5 µM | [10] 3.65 µM
not listed: [17] | [18] | [19]
inactive: all other assays above

COC(OC)(C(=O)c1ccccc1)c1ccccc1
not listed: [4] | [6] | [7] | [15] | [19]
inactive: all other assays above

CN(C)C(=O)C(CCN1CCC(O)(c2ccc(Cl)cc2)CC1)(c1ccccc1)c1ccccc1
active: [14] 11.9 µM
inactive: [1] | [2] | [3] | [17] | [7] | [13] | [15] | [16]

OC[C@H]1O[C@@H](n2cnc3c(=S)nc[nH]c32)[C@H](O)[C@@H]1O
not listed: [4] | [7] | [17] | [19]
inactive: all other assays above

O=C(O)COCCN1CCN(C(c2ccccc2)c2ccc(Cl)cc2)CC1 (stereo not drawn)
not listed: [4] | [5] | [6] | [19]
inactive: all other assays above

CCCCOC(=O)c1ccccc1C(=O)OCC(CC)CCCC (stereo not drawn)
not listed: [8] | [18] | [19]
inactive: all other assays above

C=CC(C)(CCC=C(C)C)OC(=O)CC(C)C (stereo not drawn)
not listed: [4] | [7] | [10] | [14] | [15] | [18] | [19]
inactive: all other assays above

O=C1c2c(O)ccc(O)c2C(=O)c2c(NCCNCCO)ccc(NCCNCCO)c21
active: [6] 19.9 µM | [13] 21.1 µM
inactive: [1] | [2] | [3] | [12]

O=C(O)c1ccccc1-c1ccc(C(F)(F)F)cc1
not listed: [4] | [5] | [7] | [15] | [19]
inactive: all other assays above

CN1C(C)(C)CC(O)CC1(C)C
not listed: [4] | [7] | [18] | [19]
inactive: all other assays above

Nc1ccc(O)c(N)c1
not listed: [4] | [10] | [13] | [14] | [16] | [18]
inactive: all other assays above

OCc1c[nH]c2ccccc12
active: [11] 0.0031 µM
inactive: [1] | [2] | [3] | [6] | [8] | [16]

Cc1ccc(O)c([C@H](CCN(C(C)C)C(C)C)c2ccccc2)c1
active: [10] 0.0326 µM
not listed: [9] | [17] | [19]
inactive: all other assays above

CN(C)c1ccc(C=O)cc1
not listed: [8] | [19]
inactive: all other assays above

COc1ccc(CCN(C)CCCC(C#N)(c2ccc(OC)c(OC)c2)C(C)C)cc1OC (stereo not drawn)
inactive: [1] | [2] | [3] | [5] | [6] | [17] | [14] | [15] | [16]

O=C(OCC(O)CO)c1ccccc1Nc1ccnc2cc(Cl)ccc12 (stereo not drawn)
not listed: [4] | [7] | [10] | [12] | [13] | [19]
inactive: all other assays above

O=C1OC2(c3ccc(O)cc3Oc3cc(O)ccc32)c2ccc(N=C=S)cc21
inactive: [5] | [17] | [10] | [13] | [18]
active: [1] 14.1 µM | [2] 44.4 µM | [3] 39.6 µM | [9] 17.7 µM | [11] 22.3 µM

O=S(=O)(O)c1ccccc1/C=C/c1ccc(-c2ccc(/C=C/c3ccccc3S(=O)(=O)O)cc2)cc1
active: [4] 11.7 µM
inactive: [1] | [2] | [3] | [5] | [6] | [17] | [11] | [14] | [15] | [16]

Nc1cccnc1N
not listed: [4] | [8] | [14] | [16] | [18]
inactive: all other assays above

N#CCCNCCC#N
not listed: [4] | [7] | [12] | [17] | [19]
inactive: all other assays above

COCCOC
active: [17] 2.75 µM
not listed: [4] | [7] | [13] | [15] | [16] | [18] | [19]
inactive: all other assays above

Cc1nn(C)c(Oc2ccccc2)c1/C=N/OCc1ccc(C(=O)OC(C)(C)C)cc1
not listed: [7] | [12] | [13] | [15] | [16] | [19]
inactive: all other assays above

CCCCCCCCCO
active: [15] 43.3 µM
not listed: [4] | [5] | [6] | [19]
inactive: all other assays above

CC(C)C1CCC(C(=O)N[C@H](Cc2ccccc2)C(=O)O)CC1 (stereo partly drawn)
not listed: [4] | [7] | [8] | [9] | [10] | [11] | [14] | [19]
inactive: all other assays above

C(=C\c1ccccc1)/CN1CCN(C(c2ccccc2)c2ccccc2)CC1
inactive: [1] | [2] | [3] | [4] | [5] | [6] | [17] | [7] | [14] | [15]

Nc1ccc([N+](=O)[O-])cc1O
not listed: [4] | [6] | [14] | [15] | [16] | [17] | [18]
inactive: all other assays above

C#C[C@]1(O)CC[C@H]2[C@@H]3[C@H](C)CC4=C(CCC(=O)C4)[C@H]3CC[C@@]21C
inactive: [1] | [2] | [3] | [4] | [5] | [6] | [7] | [16]
active: [14] 23.7 µM
